The values below come from PubChem BioAssay AID2158 (National Center for Advancing Translational Sciences (NCATS), 2009).

Values joined by “and” are separate entries in the source; they are usually repeats but may differ in a detail not shown here. Identical values can stand only once. Inconclusive results are not listed. Active and inactive are the calls of the source. Calls follow the shape of the dose curve; as a rule, active = well fitted inhibition curve with a large enough effect; inconclusive = small, poorly fitted or top-dose-only effect; inactive = no such curve, though single readings can be large or run the other way.
Potency is read from the fitted curve at half-maximal effect.

Cruzipain (Trypanosoma cruzi), sequence (P25779 123-467 limits assumed): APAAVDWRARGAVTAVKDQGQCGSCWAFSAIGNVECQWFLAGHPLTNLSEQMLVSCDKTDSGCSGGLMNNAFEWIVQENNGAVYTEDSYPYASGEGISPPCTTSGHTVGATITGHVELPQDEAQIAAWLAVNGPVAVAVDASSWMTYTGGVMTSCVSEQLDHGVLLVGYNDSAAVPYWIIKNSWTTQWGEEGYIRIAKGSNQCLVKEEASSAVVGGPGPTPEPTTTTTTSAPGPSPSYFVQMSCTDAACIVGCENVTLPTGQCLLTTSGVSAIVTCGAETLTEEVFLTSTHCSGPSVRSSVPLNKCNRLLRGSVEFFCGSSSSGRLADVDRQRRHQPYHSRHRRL

This test concerns the target Cruzipain (Trypanosoma cruzi) (UniProt P25779). The test is described as follows: Confirmation qHTS Assay for Inhibitors of Cruzain. Also: nearly all actives have a fitted effect of over 40% in size.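 As to activity change, negative = inhibition: plate controls were uninhibited enzyme control for no effect and buffer wells lacking enzyme for full effect.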 To be noted: purified cruzain, Z-FR-AMC fluorescence, 0.01% Triton. The procedure:
Cruzain is a cysteine protease from the tropical parasite Trypanosoma cruzi. This assay protocol is a follow-up and confirmation of related AID 1478 (qHTS Assay for Promiscuous and Specific Inhibitors of Cruzain -- with detergent). Cruzain was assayed by the use of fluorogenic coumarin-based substrate Z-FR-AMC: proteolytic cleavage releases AMC, whose fluorescence is measured at 360 nm excitation and 450 nm emission. Purified cruzain was supplied by the labs of Prof. James McKerrow and Brian Shoichet, UC San Francisco. This assay had 0.01% Triton X-100 concentration. See following references for additional details: Jadhav A, et al. J Med Chem. 2010 Jan 14;53(1):37-51. Mott BT, et al. J Med Chem. 2010 Jan 14;53(1):52-60. Assay Provider: Shoichet, Brian; University of California, San Fancisco Screening Center PI: Austin, C.P. Screening Center: NIH Chemical Genomics Center [NCGC]
Buffer: 100 mM Sodium Acetate, pH 5.5, 5 mM DTT, Triton X-100 concentration: 0.01%. Reagents/Controls: Buffer in columns 3 and 4 as negative control (no enzyme). Substrate solution: 2 uM final concentration of Z-FR-AMC (catalog number I-1160, Bachem) dispensed throughout the plate. Enzyme: 1.5 nM Cruzain final concentration in columns 1, 2, 5-48. Column 1 is neutral (100% activity). Column 2 contained titration of covalent inhibitor K11777, starting concentration 1 mM, then 1:2 dilution in duplicate). Assay Steps: Three uL of enzyme or buffer were dispensed to 1536-well Greiner black solid bottom plates. Compounds and controls (23 nL) were transferred via Kalypsys PinTool. The plates were incubated for 15 min at room temperature, and then 1 uL of substrate solution was added to start the reaction. The plates were immediately transferred to and read 4 times every 30 seconds for 2 min on ViewLux High-throughput CCD imager (Perkin-Elmer) using 360 nm excitation and 450 nm emission fluorescence protocol. The fluorescence intensity difference between the third and the first time points (time lapse of 60 seconds) was used to compute reaction progress.
As to `COc1ccccc1C(=O)NCC(=O)OCC(=O)c1cccc2ccccc12`, the Potency was 31.6 µM (active).
On the same count and under the same terms, the same measure for `O=C(COC(=O)CCSc1ccccc1Cl)Nc1ccc(F)cc1F`: 14.1 µM (active).
Still for that read-out and setting: the same measure for `CC/C=C1/N=C2C(=O)N(C)C(=O)N=C2N(C)N1`: 0.631 µM (active).
As to `N#Cc1nc(Nc2ccc3ccccc3c2)nc(NC2CCCC2)n1`, the Potency was 1.26 µM (active).
`Cc1cc(OCC(=O)Nc2ccc(N3CCCC3)cc2)cc(C)c1Cl`: the activity change, negative = inhibition is -30.4% (inactive).
Take `OCCN(CCO)c1ccc(C(c2ccccc2Cl)c2ccc(N(CCO)CCO)cc2Cl)c(Cl)c1`: the activity change, negative = inhibition was -15.5% (inactive).
Turning to `CC(C)Nc1nc(C#N)nc(Nc2ccccc2)n1`, the Potency is 0.891 µM (active).
On to `COc1cccc(C(=O)NC2CCN(C#N)CC2)c1`, for which the activity change, negative = inhibition was -6.95% (inactive).
In the case of `N#Cc1nc(NCC2CC2)nc(Nc2ccccc2)n1`, the Potency was 0.891 µM (active).
With `O=C(c1ccc(OCCN2CCCCC2)cc1)c1c(-c2ccc(O)cc2)sc2cc(O)ccc12`, the activity change, negative = inhibition is -21.2% (inactive).
`CCn1nc(-c2ccccc2C)nc2c(=O)n(C)c(=O)nc1-2`: the Potency was 0.631 µM (active).
For `O=C(Cc1nnc(CNC(=O)c2ccccc2)o1)Nc1cc(C(F)(F)F)ccc1Cl`, the activity change, negative = inhibition is -8.68% (inactive).
The same measure, in the same setting: for `O=C(CNC(=O)c1ccccc1)NCC(=O)OCC(=O)c1cccc2ccccc12` the value was -13.9% (inactive); for `c1ccc(CNCc2nnc(-c3cc4ccccc4[nH]3)o2)cc1`, -1.64% (inactive).
Same read-out and setting: the same measure for `CCCCC(O)C(=O)Nc1cc(C(F)(F)F)ccc1Cl` (stereo not given): -16.9% (inactive).
In the case of `N#Cc1nc(N2CCCCC2)nc(N2CCOCC2)n1`, the Potency is 2.82 µM (active).
Regarding `O=C(NC(=S)Nc1nc(-c2cccc3ccccc23)cs1)c1cc2ccccc2o1`, the activity change, negative = inhibition was -1.65% (inactive).
On to `CCCn1c(SCC(=O)N2CC(=O)Nc3ccccc32)nc2ccccc21`, for which the Potency is 28.2 µM (active).
On the same count and under the same terms, for `CCNc1nc(C#N)nc(N2CCOCC2)n1` the value was 10 µM (active).
Take `COc1ccc(N=Cc2nc(-c3ccccc3)oc2OC(=O)c2ccccc2)cc1`: the activity change, negative = inhibition was -22% (inactive).
The same measure, in the same setting: for `Cc1ccc(S(=O)(=O)NCC(=O)OCC(=O)Nc2ncc(Cl)cc2Cl)cc1` the value was -50.6% (inactive).
On the same count and under the same terms, for `Cc1ccc(O/C=C2/Nn3c(nnc3-c3cc(-c4ccccc4)n[nH]3)S2)cc1` the value was -1.56% (inactive); for `CCOc1cccc(-c2nn3c(-c4cc(C)[nH]n4)nnc3s2)c1`, -3.99% (inactive).
As to `CC(C)CC(O)C(=O)Nc1cc(C(F)(F)F)ccc1Cl` (stereo not given), the activity change, negative = inhibition was -12% (inactive).
With `CCN(CCO)c1nc(SC)nc2c1sc1nc(-c3ccco3)c3c(c12)CCC3`, the Potency was 17.8 µM (active).
For the molecule `CCN1CCN(CCCNC(=O)c2cc3c(s2)-c2ccccc2OC3)CC1`, the Potency is 15.8 µM (active).
Still for that read-out and setting: for `CCNc1nc(C#N)nc2c1ncn2-c1cc(F)cc(F)c1` the value was 0.224 µM (active).
Take `CC(C)(C)OC(=O)NCC(=O)NNC(=O)C(C(=O)OCc1ccccc1)c1ccccc1` (stereo not given): the activity change, negative = inhibition was -3.79% (inactive).
Still for that read-out and setting: for `O=C(Cn1cc(CN(Cc2ccccc2)Cc2ccccc2)nn1)Nc1cc(C(F)(F)F)ccc1Cl` the value was -13.2% (inactive).
Take `COc1nc(C#N)nc(N(C)C)n1`: the Potency is 6.31 µM (active) and 7.94 µM (active).
Take `Cc1ccc(OCCNC(=O)CNC(=O)Cc2cccc3ccccc23)cc1`: the activity change, negative = inhibition is -1.3% (inactive).
The same measure, in the same setting: the same measure for `Cc1oc(=O)c(NC(=O)c2cccc(Cl)c2)cc1C(=O)c1ccccc1`: -24.6% (inactive); for `O=[S+]([O-])(/C=C/c1nc(Nc2cc(F)cc(F)c2)c2ncn(CC(F)F)c2n1)c1ccccc1`: -11.8% (inactive); for `CCCCNC(=O)Cn1c(SCc2ccccc2C)nc2ccncc21`: -24.9% (inactive).
The same measure, in the same setting: for `N#CCSc1nc2scc(-c3cccs3)c2c(=O)n1CCc1ccccc1` the value was -7.68% (inactive).
With `O=C1NN(c2ccc(Cl)c(Cl)c2)C(=O)/C1=C/c1cccc(OC(=O)c2cccs2)c1`, the Potency is 35.5 µM (active).
For `Cc1ccc(C)c(OCCn2c(CCNC(=O)C3CCCCC3)nc3ccccc32)c1`, the Potency is 0.0708 µM (active).
Consider `COc1ccccc1N1CCN(C(=O)CN(c2ccccc2OC)S(=O)(=O)c2ccccc2)CC1`, for which the activity change, negative = inhibition was -10.1% (inactive).
Turning to `COc1ccc(NC(=O)C(OC(=O)CNC(=O)c2ccccc2)c2ccccc2)c(C)c1` (stereo not given), the Potency is 8.91 µM (active).
Same read-out and setting: for `Cc1ccccc1OCCCCn1c(CCNC(=O)C2CCCCC2)nc2ccccc21` the value was 0.562 µM (active).
